Assay results taken from PubChem BioAssay AID743395 (Broad Institute, 2014).
In all, about 1,200 compounds went through this assay and about 480 (40%) were called active. The rule behind the calls is not given here. The set was probably picked from earlier hits. Not all results are given here. Results with a measured potency or affinity are listed apart.

Assay: HepG2 cell cytotoxicity, dose response, cytotoxicity control, CellTiter-Glo luminescence, cherry-pick, set 2 (AID 743395);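 note: 0% = neutral control wells and -100% = positive control wells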
Conditions: HepG2 viability, CellTiter-Glo ATP luminescence, 72 h; series mostly up to 26 µM; activity change, negative = cytotoxicity: at the top concentration

Compound	activity change, negative = cytotoxicity
CN1C(=O)c2cccc3c(N)ccc(c23)C1=O	-20.1% (inactive)
CC1Cc2nc(SCC(=O)N3CCOCC3)n(-c3ccccc3)c(=O)c2S1 (stereo not drawn)	-24% (inactive)
COc1cc(/C=C(\CC(=O)O)c2nc3ccccc3s2)ccc1OCC(=O)Nc1ccccc1F	-10.9% (inactive)
CC(C)(C)c1ccccc1NC(=O)CN1C(=O)NC2(CCCCCC2)C1=O	-9.96% (inactive)
CC(=O)Nc1ccc(-c2csc(NC(=O)CN3C(=O)NC4(CCCC4)C3=O)n2)cc1	1.18% (inactive)
O=C(NC1CCN(Cc2ccccc2)CC1)c1cc(S(=O)(=O)N2CCOCC2)ccc1Cl	-4.42% (inactive)
Cn1c(CC(=O)NN)c(Sc2ccccc2)c2ccccc21	0.473% (inactive)
COc1cc(/C=C(\C#N)C(=O)c2c[nH]c3ccccc23)cc(OC)c1O	12.3% (inactive)
CCCOc1cc(N(CC)CC)ccc1/C=C(/C#N)c1nc2ccc(C)cc2[nH]1	-7.43% (inactive)
O=C(Nc1ccn(CCCNC2CCN(Cc3ccccc3)CC2)c(=O)n1)OCc1ccccc1	-10.9% (inactive)
Clc1ccc(N(CC2CO2)CC2CO2)cc1 (stereo not drawn)	-9.93% (inactive)
CC1=C(C(=O)N(C)C)CC(CC(=O)NCc2cccc3ccccc23)C(=O)N1CCCN1CCCC1=O (stereo not drawn)	-1.91% (inactive)
Cc1cccc(NC(=O)CN2CCN(C(=O)CN3C(=O)NC4(CC(C)CC(C)(C)C4)C3=O)CC2)c1C (stereo not drawn)	-20.4% (inactive)
COc1ccc(S(=O)(=O)N2CC[C@@H]3[C@@H](CO)N(C)c4ccc(-c5ccc(F)cc5)cc4[C@@H]32)cc1	10.9% (inactive)
CCOc1ccc2c(c1)C(C)=CC(C)(C)N2S(=O)(=O)c1ccc(F)cc1	-15.7% (inactive)
COc1ccc2c(c1)C(O)C(CO)C(C(=O)O)C2 (stereo not drawn)	-0.564% (inactive)
O=C(Cc1ccccn1)NCC[C@H]1CC[C@H](NC(=O)Nc2ccc(C(F)(F)F)cc2)[C@H](CO)O1	4.87% (inactive)
Fc1ccc2nc(C3CCN(Cc4nc(CC5CC5)no4)CC3)[nH]c2c1	-1.48% (inactive)
N#C/C(=C(/O)c1ccc(Br)s1)c1nc2ccccc2[nH]1	-19.7% (inactive)
Cc1cc2oc(C(=O)NCCc3ccc(S(N)(=O)=O)cc3)c(C)c2cc1C	-9.06% (inactive)
CCOC(=O)N1CCN(S(=O)(=O)c2ccc3c(c2)C(C)C(=O)N3)CC1 (stereo not drawn)	-13% (inactive)

Compound	activity change, negative = cytotoxicity
COc1ccccc1C1CC(=O)Nc2cc3c(cc21)OCCO3 (stereo not drawn)	5.01% (inactive)
CCOc1ccccc1NC(=O)CC1SC(=N)N(c2ccccc2)C1=O (stereo not drawn)	-1.66% (inactive)
O=S1(=O)c2ccc(Br)cc2N2CCC[C@H]2CN1Cc1ccccc1	-13.4% (inactive)
O=C(CC1Sc2ccccc2NC1=O)NNc1cccc(Cl)c1Cl (stereo not drawn)	-13.7% (inactive)
CC(=O)OC1CCC2(C)C(=CCC3C2CCC2(C)C3CC3ON=C(C)C32)C1 (stereo not drawn)	-4.59% (inactive)
Cc1ccc(S(=O)(=O)N2C[C@H]3[C@H]4C(=O)N(C)C(=O)[C@H]4CC(=O)[C@H]3[C@@H]2c2ccccc2F)cc1	11.8% (inactive)
CCCNC(=O)N1C[C@@H]2[C@H](c3ccccc31)[C@H](CO)N2Cc1ccc(OC)cc1	-1.83% (inactive)
NS(=O)(=O)c1cc(Cl)c(Cl)c(S(N)(=O)=O)c1	-6.58% (inactive)
COc1ccc(CC(=O)NC(c2ccccc2)c2ccc(C)cc2)c(OC)c1 (stereo not drawn)	15.1% (inactive)
CC(C)NC(=O)NC(=O)COC(=O)c1ccc(S(=O)(=O)Nc2ccccc2)cc1	-0.043% (inactive)
Cc1cc(-c2ccccc2)nc(N(C)NC(=O)C2CC2)c1S(C)(=O)=O	-8.74% (inactive)
CCc1cccc(NC(=O)COC(=O)c2cc([N+](=O)[O-])ccc2N2CCOCC2)c1	-15.3% (inactive)
COc1ccc(C(=O)c2cc([N+](=O)[O-])ccc2N2CCN(C)CC2)cc1	-26.3% (inactive)
O=C(COC(=O)c1cc([N+](=O)[O-])ccc1N1CCOCC1)Nc1c(Cl)cccc1Cl	-4.02% (inactive)
C[C@@H]1CN([C@H](C)CO)S(=O)(=O)c2ccc(/C=C/c3ccccc3)cc2O[C@H]1CN(C)C(=O)NC1CCCCC1	-16.1% (inactive)
COc1cccc(/C=N/NC(=O)C(=O)N/N=C/c2cccc(OC)c2O)c1O	10.6% [at 8 µM] (inactive)
C#CCN(C)CCCOc1ccc(Cl)cc1Cl	-3.84% (inactive)
CC(C)Nc1nc(Nc2ccc(C#N)cc2)c2sccc2n1	-26.4% (inactive)
CCCCNc1cc(C(=O)O)cc(S(N)(=O)=O)c1Oc1ccccc1	1.62% (inactive)
CC[N+]1(CC)CC2=Cc3ccccc3CC2C1 (stereo not drawn)	-11.6% (inactive)
Cc1ccc2c(CN3CCN(S(=O)(=O)c4ccc(Cl)cc4)CC3)cc(=O)oc2c1C	-1.82% (inactive)

Compound	activity change, negative = cytotoxicity
C#Cc1ccc(NC(=O)C2(C)CCN2C(=O)c2cc(C)n(C)n2)cc1 (stereo not drawn)	-2.6% (inactive)
CCN1C(=O)c2cccc3c(N)ccc(c23)C1=O	-13.8% (inactive)
Cn1c(NCc2ccccc2F)nc2cc(-c3ccsc3)sc2c1=O	-4% (inactive)
Nc1ccc(-c2c3ccc(=O)cc-3oc3cc(O)ccc23)cc1C(=O)O	-5.54% (inactive)
Cc1cc2oc(=O)cc(-c3ccccc3)c2c(C)c1-c1ccc(O)cc1	-5.01% (inactive)
COC(=O)CNc1cc(S(=O)(=O)N2CCCCC2)ccc1Oc1ccc(C(=O)OC)cc1	11.2% (inactive)
COc1ccc(NC(=O)C(CC(=O)O)Cc2ccc(Cl)cc2)cc1 (stereo not drawn)	12.9% (inactive)
COc1ccccc1CNC(=O)Cn1cnnn1	-10.7% (inactive)
C#Cc1ccc(C(=O)Nc2ccc(N3CCC(C)CC3)c(C(N)=O)c2)cc1	-15.7% (inactive)
COc1ccccc1/C=C/C=N/NC(=O)CCn1cnc2ccccc21	-31.2% (inactive)
Cc1ccc(OCC(=O)Nc2ccc3c(c2)ncn3C)cc1	-12.2% (inactive)
C[C@H]1CN([C@@H](C)CO)S(=O)(=O)c2ccc(C#Cc3ccccc3F)cc2O[C@H]1CN(C)C(=O)c1ccc2c(c1)OCO2	25.8% (inactive)
COc1cc(/C=N/NC(=O)c2cc(-c3c(C)nn(-c4ccccc4)c3C)n[nH]2)ccc1O	2.51% (inactive)
COc1ccc(/C=N/NC(=O)c2cccnc2)cc1CSc1ccccn1	-16.4% (inactive)
CC#CCOCC1CNC(=O)O1 (stereo not drawn)	-6.75% (inactive)
CCCN1[C@H](C(=O)N2CCOCC2)[C@@H](CO)[C@@H]2Cn3c(ccc(/C=C/c4ccccc4)c3=O)[C@@H]21	1.53% (inactive)
O=C(COC(=O)C1CCC1)Nc1cc(S(=O)(=O)N2CCOCC2)ccc1Cl	9.46% (inactive)
CCOc1ccc(S(=O)(=O)N2CCOCC2)cc1NC(=O)CSCC(=O)Nc1ccc(OC)cc1	-6.38% (inactive)
COC(=O)[C@H](CCSC)NC(=O)Cn1cc(C)c(=O)[nH]c1=O	-3.37% (inactive)
COCOc1cccc(CN2CCC2(C)C(=O)Nc2ccc(C)c(O)c2)c1 (stereo not drawn)	-20.5% (inactive)
CCN(C(=O)CSc1nnc(C)n1-c1ccc(C)cc1)c1c(N)n(Cc2ccccc2)c(=O)[nH]c1=O	-6.86% (inactive)
